GLP1R ag: agonists of human GLP-1 receptor | HEK293 GLP-1R CRE-luciferase, luminescence, 4-6 h; cells express a hypersensitive GLP-1R form | Potency, µM (series often up to 45.6 µM), usual class: activators | 380,000 compounds, 0.007% hits
Target sequence (P43220 whole entry, looked up): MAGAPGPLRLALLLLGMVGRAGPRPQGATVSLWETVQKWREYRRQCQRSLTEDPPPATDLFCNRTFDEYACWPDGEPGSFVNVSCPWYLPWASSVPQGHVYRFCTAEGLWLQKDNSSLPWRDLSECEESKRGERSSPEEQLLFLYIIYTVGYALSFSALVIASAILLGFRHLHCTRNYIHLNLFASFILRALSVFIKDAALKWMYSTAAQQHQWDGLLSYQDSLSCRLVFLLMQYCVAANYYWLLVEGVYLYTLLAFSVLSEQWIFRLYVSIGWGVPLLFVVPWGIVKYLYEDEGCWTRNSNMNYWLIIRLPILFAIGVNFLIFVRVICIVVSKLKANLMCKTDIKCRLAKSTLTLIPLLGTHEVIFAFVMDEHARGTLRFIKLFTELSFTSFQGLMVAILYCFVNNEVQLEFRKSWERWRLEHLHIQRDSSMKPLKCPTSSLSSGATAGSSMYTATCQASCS
GLP1R cytotox: cytotoxicity counter-screen for GLP-1 receptor inverse agonists. 410,000 compounds, 0.13% hits. Potency, µM (titrated, usually from 38.3 µM), most hits filed as inhibitors. HEK293 cAMP-luciferase reporter cells, luminescence, 24 h;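 also: loss of luciferase light is scored as toxicity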
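Quantitative HTS format, 1536 wells, 200 cells/uL seeded. Compounds: 23 nL, 24 h, 37 °C. Detection: luciferase reagent, luminescence at 12 min RT; decreased signal taken as cytotoxic.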
GLP1R inv ag: inverse agonists of human GLP-1 receptor; P43220; HEK293 GLP-1R CRE-luciferase, luminescence, 24 h; GLP-1R form is constitutively active; Potency, µM (highest dose often 38.3 µM), hits mostly inhibitors; 410,000 compounds, 1.6% hits; also: nearly all actives have a fitted effect of over 55% in size
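Stable HEK293 clone (constitutively active GLP-1R + cAMP-response luciferase); 200 cells/uL plated, 12 h pre-culture, compound 24 hr, 37 deg C/5% CO2; detection reagent 12 min RT; luminescence.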
PTHR1 ag: agonists of human PTHR1 parathyroid hormone receptor. HEK293 GP2 PTHR1 cells, GloSensor cAMP luminescence, 1 h. 410,000 compounds, 0.075% hits. Potency, µM (doses to about 115 µM), usual class: activators; also: nearly all actives have a fitted effect of over 55% in size
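HEK-293-derived GP2 cells expressing PTHR1 and a GloSensor cAMP reporter, 3,000/well, plated overnight, given luciferin plus IBMX (each 0.5 mM as added) for 1 h at 37 °C, then compound for 1 h at 37 °C. Luminescence was read after 15 min at room temperature.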
Large screens that a line does not name were inactive. Most compounds without a hit are left out; they make up all but 1.7% or so of the library. Calls follow the shape of the dose curve; as a rule, active = well fitted curve in the direction sought with a large enough effect; inconclusive = small, poorly fitted or top-dose-only effect, or another doubt; inactive = no such curve, though single readings can be large; an effect the other way counts as inactive or inconclusive.

Cc1cccc(C)c1NC(=O)C1CCCN1S(=O)(=O)c1cccc2nsnc12 (configuration not stated)	none (no result: GLP1R ag)
Cc1cc(=O)n2c(nc3ccccc32)[nH]1	PTHR1 ag 32µM
COC(=O)C[C@H]1CC[C@@H](NC(=O)Nc2cccc(OC)c2)[C@@H](CO)O1	none (no result: GLP1R ag)
Cc1ccc(-c2csc(Nc3ccccn3)n2)cc1	GLP1R inv ag inconclusive
O=C(NC1CCN(c2ncccn2)CC1)c1ccccc1Cl	none
CCOc1cc(C)c(Cl)cc1S(=O)(=O)NC1CC(C)(C)NC(C)(C)C1	GLP1R inv ag inconclusive
COc1ccc(CSc2nnc(Cc3sc(-c4ccccc4)nc3-c3ccccc3)o2)cc1	GLP1R inv ag 10µM
O=C(NC(=S)N1CCN(c2nc(-c3ccccc3)cs2)CC1)c1cccnc1	GLP1R inv ag 8.9µM
COc1ccccc1C(CNC(=O)c1cccc(S(=O)(=O)Nc2ccc(C)cc2)c1)N1CCCC1 (configuration not stated)	GLP1R inv ag 5.6µM
COc1ccc(/C=N/OCC(=O)NCC(C)C)c(OC)c1	none
Cn1c(-c2ccccc2)c(/C=N/NC(=O)c2ccc(O)cc2)c2ccccc21	GLP1R inv ag 7.1µM
Cc1ccc(C)c(S(=O)(=O)N2CCN(C(=O)CCCc3c[nH]c4ccccc34)CC2)c1	GLP1R inv ag inconclusive
Cc1cc(C)n(C(=O)COc2ccccc2[N+](=O)[O-])n1	none
COCCn1c(C)cc(C(=O)CSc2nnc(C)s2)c1C	GLP1R inv ag 1.3µM
Cc1onc(-c2c(F)cccc2Cl)c1C(=O)OCC(=O)c1c[nH]c2ccccc12	GLP1R inv ag 8.91µM
Cc1csc(NC(=O)c2c(-c3c(F)cccc3Cl)noc2C)n1	GLP1R inv ag inconclusive
Cc1ncsc1C(=O)N1N=C2/C(=C/c3ccccc3)CCCC2C1c1ccccc1 (configuration not stated)	GLP1R inv ag 3.98µM
CCCCOc1ccc(C(=O)NCCS(=O)(=O)N2CCN(c3ccccc3OC)CC2)cc1	GLP1R inv ag 10µM (no result: GLP1R ag)
CCCCNCCOCCSc1ccc(Cl)cc1	none
S=C(Nc1ccc(Cl)cc1)NC1CC2CCCC(C1)N2C1CCCC1 (configuration not stated)	GLP1R cytotox inconclusive, GLP1R inv ag 8.9µM, PTHR1 ag inconclusive
Cc1cc(F)ccc1NC(=O)c1ccc(NS(=O)(=O)c2cc(C(C)(C)C)ccc2C)cc1	GLP1R cytotox inconclusive, GLP1R inv ag 4.5µM
C=C1C(=O)O[C@@H]2[C@H]1CC[C@H](C)[C@]1(O)CCC(=O)[C@@]21C	GLP1R cytotox inconclusive, GLP1R inv ag 8.91µM
O=C(CSc1nc2ccccc2s1)N/N=C/c1cc([N+](=O)[O-])ccc1O	GLP1R inv ag inconclusive
Cc1nc(N2CCN(C(=O)c3ccco3)CC2)c(C#N)c2c1CCCC2	none
NC(N)=NC[C@@H]1COC2(CCCCC2)O1	none (no result: GLP1R cytotox, GLP1R inv ag, PTHR1 ag)
Cc1onc(-c2ccccc2Cl)c1C(=O)NCc1nc(-c2ccc(C(F)(F)F)cc2)no1	GLP1R inv ag 10µM
CCNc1ccc(Br)cc(C(=O)/C=C/c2ccc(Cl)cc2)c1=O	GLP1R inv ag 2.82µM
O=S(=O)(c1ccc2[nH]c3c(c2c1)CCCC3)N1CCN(c2cccc(C(F)(F)F)c2)CC1	GLP1R inv ag 10µM (no result: GLP1R ag)
Cc1cc(Cl)ccc1OCCCC(=O)N1CCN(S(=O)(=O)c2ccccc2)CC1	GLP1R inv ag 10µM
COc1ccc(-c2cccc3c2NC(=O)C3=O)cc1OC	none
O=C(CCC(=O)N1CCOc2ccc(Cl)cc21)NCCN1CCOCC1	none
Cc1ccc(/C=C/c2nc3ccccc3[nH]2)cc1	GLP1R inv ag 2.51µM (no result: GLP1R ag)
CCN(CC)C(=O)C(=O)c1cccn1-c1cccc(-n2cccc2C(=O)C(=O)N(CC)CC)c1C#N	none
COC(=O)c1cn(NC(=O)c2cc([N+](=O)[O-])ccc2F)c(=O)c2ccccc12	GLP1R inv ag 1.6µM
COc1ccc(OCC(=O)Nc2ccc(N3CCN(C(=O)c4ccccc4)CC3)c(Cl)c2)cc1	GLP1R inv ag 10µM
CCCCNCC1C(Oc2ccc(Cl)cc2)C(=O)N1c1ccccc1C (configuration not stated)	GLP1R cytotox inconclusive, GLP1R inv ag 10µM
CCCCc1ccc(NC(=O)C2CCCC2)cc1	GLP1R inv ag 10µM
O=C(c1cc(Cl)ccc1Cl)N1CCN(c2ccccn2)CC1	none
COCc1ccc(C(=O)Nc2cccc(S(=O)(=O)N(C)c3ccccc3)c2)cc1	GLP1R cytotox inconclusive, GLP1R inv ag inconclusive
O=C1c2ccccc2CCC12OC2c1ccncc1 (configuration not stated)	none
Cc1ccc(N(CC(=O)N2CCN(c3cc(C)ccc3C)CC2)S(=O)(=O)c2c(C)nn(C)c2C)cc1	GLP1R inv ag inconclusive
COC(=O)c1ccc(NC(=O)N2CCc3c([nH]c4ccccc34)C2c2ccc(C)cc2)cc1 (configuration not stated)	GLP1R inv ag 4.47µM, PTHR1 ag inconclusive (no result: GLP1R ag)
CCC(c1nnnn1-c1ccc2c(c1)OCCO2)N1CCN(Cc2c(F)cccc2Cl)CC1 (configuration not stated)	GLP1R inv ag inconclusive
FC(F)(F)c1cccc(N2CCN(C(=S)NC3CCCC3)CC2)c1	GLP1R cytotox inconclusive, GLP1R inv ag 7.94µM
O=C1NC[C@H](CCCCN2CCN(CCc3ccccc3)C(=O)C2=O)N(Cc2ccccc2)C1=O	none
COc1ccccc1N1CCN(C(=O)c2ccc3noc(-c4ccccc4)c3c2)CC1	none
O=C(CCS(=O)(=O)Cc1ccccc1)Nc1ncc([N+](=O)[O-])s1	GLP1R inv ag inconclusive
O=C1[C@H]2CCCC[C@H]2C(=O)N1CCCCN1CCN(c2nsc3ccccc23)CC1	GLP1R inv ag inconclusive
COc1ccc(NC(=O)/C(Cl)=C(/Cl)S(=O)Cc2ccccc2)cn1 (configuration not stated)	GLP1R cytotox 2.8µM
CC1CCN(S(=O)(=O)c2ccc(NC(=O)CN3CCCC3)cc2)CC1	GLP1R inv ag 1.8µM
COC(=O)c1ccc(Cl)cc1NC(=O)N(Cc1ccc(C)o1)C1CCN(C(C)=O)CC1	none (no result: GLP1R ag)
COc1ccc(CC(=O)NC(c2ccccc2)c2ccc(C)cc2)c(OC)c1 (configuration not stated)	GLP1R inv ag 8.9µM
CC(C)NC(=O)c1ccc2sc([C@H]3C[C@H](O)[C@@H](CO)O3)nc2c1	none
Cc1ccc(S(=O)(=O)N(CCC(=O)NCc2ccccc2F)c2ccccc2)cc1	GLP1R inv ag inconclusive
Cc1cccc(C2=NN(c3ccccc3)[C@@H](C(=O)N3CCOC3=O)[C@@H]2c2ccc(Cl)cc2)c1	GLP1R inv ag inconclusive
O=C(CSc1cccc[n+]1[O-])c1cc(Cl)ccc1Cl	GLP1R cytotox 0.891µM, GLP1R inv ag inconclusive

Assay outcomes deposited in PubChem BioAssay by National Center for Advancing Translational Sciences (NCATS).
